Potency data for 17 molecules are collected here from PubChem BioAssay (NCATS).

Test [1] is described as follows: Quantitative High-Throughput drug screen in 47 multiple myeloma cell lines against the NCATS MIPE library collection: U266_ATCC cell viability assay (AID 1919864). Note: nearly all actives have a fitted effect of over 35% in size. In a few lines:
(§1)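 Readout: median RLU from CellTiter-Glo after 5 min at room temperature. Preceding step was 48 h drug treatment of 500 cells/well at 37 °C, 5% CO2, with DMSO-only and media-only control wells.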

Test [2] can be described thus: Quantitative High-Throughput drug screen in 47 multiple myeloma cell lines against the NCATS MIPE library collection: VP6_DJ cell viability assay (AID 1919867). Note: nearly all actives have a fitted effect of over 40% in size. In short, it runs like this: as §1
Test [3] is described as follows: Quantitative High-Throughput drug screen in 47 multiple myeloma cell lines against the NCATS MIPE library collection: PE2_PLB cell viability assay (AID 1919869). Note: nearly all actives have a fitted effect of over 35% in size. In short, it runs like this: as §1
Test [4] can be described thus: Quantitative High-Throughput drug screen in 47 multiple myeloma cell lines against the NCATS MIPE library collection: PCM6_Riken cell viability assay (AID 1919870). Note: nearly all actives have a fitted effect of over 30% in size. In short, it runs like this: as §1
A short description of test [5]: Quantitative High-Throughput drug screen in 47 multiple myeloma cell lines against the NCATS MIPE library collection: RPMI8226_ATCC cell viability assay (AID 1919871). Note: nearly all actives have a fitted effect of over 30% in size. In short, it runs like this: as §1
A short description of test [6]: Quantitative High-Throughput drug screen in 47 multiple myeloma cell lines against the NCATS MIPE library collection: OPM2_DSMZ cell viability assay (AID 1919872). Note: nearly all actives have a fitted effect of over 30% in size. In short, it runs like this: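 Myeloma cell lines, 500 cells per well, exposed to MIPE 4.0 library compounds for 48 h at 37C, 5% CO2. Viability from ATP by CellTiter-Glo luminescence; normalised to DMSO (100%) and media-only (0%) wells.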

Test [7] is described as follows: Quantitative High-Throughput drug screen in 47 multiple myeloma cell lines against the NCATS MIPE library collection: KMS11_JCRBsus cell viability assay (AID 1919873). Note: nearly all actives have a fitted effect of over 50% in size. In a few lines:
as §1

Test [8] can be described thus: Quantitative High-Throughput drug screen in 47 multiple myeloma cell lines against the NCATS MIPE library collection: UTMC2_PLB cell viability assay (AID 1919868). Note: nearly all actives have a fitted effect of over 55% in size. As to conditions: CellTiter-Glo ATP luminescence, 48 h; viability (% of DMSO control): at 45.8 µM (top of the series). In a few lines:
as §1
Background: ATP-based viability assays read luminescence as a measure of living cells.

The nature of test [9]: Quantitative High-Throughput drug screen in 47 multiple myeloma cell lines against the NCATS MIPE library collection: XG6_PLB cell viability assay (AID 1919865). Note: nearly all actives have a fitted effect of over 40% in size. In a few lines: as §1
The nature of test [10]: Quantitative High-Throughput drug screen in 47 multiple myeloma cell lines against the NCATS MIPE library collection: XG1_PLB cell viability assay (AID 1919866). Note: nearly all actives have a fitted effect of over 35% in size. In short, it runs like this: as §1

The structures appear in SMILES notation. Records with an inconclusive call do not appear. Active and inactive are the calls of the source. Calls come from the whole dose curve; as a rule, active = well fitted cell-killing curve with a large enough effect; inconclusive = small, poorly fitted or top-dose-only effect, or effect the other way; inactive = no such curve, though single readings can be large or run the other way.
Potency is the fitted concentration of half-maximal effect.

Regarding `COc1cc(CCc2cc(NC(=O)c3ccc(N4C[C@@H](C)N[C@@H](C)C4)cc3)n[nH]2)cc(OC)c1`, the Potency in [1] was 20.9 µM (active); in test [2], 7.43 µM (active); in test [3], 11.8 µM (active); in test [4], 13.2 µM (active); in [5] it was 18.7 µM (active); in test [6] it was 13.2 µM (active). Also, in test [7], the Potency was 4.69 µM (active).

In the case of `O=C(C=CC=Cc1ccc2c(c1)OCO2)N1CCCCC1`, the Potency result in test [1], in test [8], in test [3], in test [4] and in test [7] was “inactive” in each case. The Potency in [2] is 2.64 µM (active); in test [5] it was 3.72 µM (active).

`OCc1ccccc1O[C@@H]1O[C@H](CO)[C@H](O)[C@H](O)[C@H]1O`: the Potency entry in [1], in [2], in [8], in test [3], in test [4] and in test [6] was “inactive” in each case. Also, the Potency result in [7] was “inactive”.

For the molecule `COc1cc(O)c2c(c1)C1OC1C[C@H](O)[C@H](O)C(=O)C=CC[C@H](C)OC2=O` (stereo not given in full), the Potency was 4.69 µM (active) in [9]; 2.64 µM (active) in [10]; 1.66 µM (active) in test [2]; 10.5 µM (active) in test [8]; 2.35 µM (active) in test [3]; 2.35 µM (active) in [4]. The Potency was 3.72 µM (active) in test [5], 2.64 µM (active) in test [6] and 2.35 µM (active) in test [7].

As to `COC(=O)C1C2CC3c4[nH]c5cc(OC)ccc5c4CCN3CC2CC(OC(=O)c2cc(OC)c(OC)c(OC)c2)C1OC` (stereo not given), the Potency is 23.5 µM (active) in [1]; 14.8 µM (active) in test [3]; 16.6 µM (active) in test [4]; 16.6 µM (active) in test [5]; 29.6 µM (active) in [7].

For `Cc1cnc(Nc2ccc(N3CCN(C)CC3)cc2)nc1Nc1cccc(S(=O)(=O)NC(C)(C)C)c1`, the Potency in test [9] was 0.662 µM (active); in [10] it was 0.469 µM (active); in test [2], 0.469 µM (active); in [8] it was 2.35 µM (active); in test [3] it was 1.32 µM (active); in test [4], 3.72 µM (active). Also, the Potency is 4.18 µM (active) in test [5], 6.62 µM (active) in [6] and 1.32 µM (active) in test [7].

On to `C=C(C)[C@@H]1CC[C@]2(C)CC[C@]3(C)[C@H](CC[C@@H]4[C@@]5(C)CC[C@H](O)C(C)(C)[C@H]5CC[C@]43C)[C@@H]12`, for which the Potency entry in test [9], in test [10], in test [2], in test [8], in [3] and in [4] was “inactive” each time. Moreover, the Potency result in test [6] and in [7] was “inactive” each time.

Take `CC(C)N(CC[C@H](c1ccccc1)c1cc(CO)ccc1O)C(C)C`: the Potency entry in [9], in [10], in test [2], in test [3], in [4] and in [6] was “inactive” each time. Further, in test [7], the Potency result is “inactive”.

Take `O=C(O)C(=O)Nc1cccc(C2=NN=N[N]2)c1`: the Potency entry in [9], in [10], in [2], in test [3] and in test [4] was “inactive” in each case.

For `COc1ccc2cc([S+]([O-])Cc3ncc(C)c(OC)c3C)nc2c1`, the Potency entry in [9], in [10], in test [2], in test [4], in test [5] and in test [6] was “inactive” in each case. Moreover, the Potency entry in test [7] is “inactive”.

With `NC(=NCCCCCCN=C(N)N=C(N)Nc1ccc(Cl)cc1)N=C(N)Nc1ccc(Cl)cc1`, the Potency in test [9] is 2.35 µM (active); in test [10], 2.64 µM (active); in test [2], 2.35 µM (active); in [3] it was 6.62 µM (active); in test [4], 2.64 µM (active); in test [5] it was 16.6 µM (active). The Potency in test [6] and in [7] was 14.8 µM (active) throughout.

Turning to `CC(C)(C)[N+]([O-])=Cc1ccc(S(=O)(=O)O)cc1S(=O)(=O)O`, the Potency entry in test [9], in test [10], in test [2], in test [3], in test [5] and in test [6] was “inactive” throughout. Also, in [7], the Potency result was “inactive”.

Take `O=C(O)C[C@H](O)C[C@H](O)C=Cc1c(C2CC2)nc2ccccc2c1-c1ccc(F)cc1`: the Potency is 18.7 µM (active) in test [9]; 3.32 µM (active) in test [10]; 16.6 µM (active) in test [2]; 9.35 µM (active) in test [8]; 4.69 µM (active) in test [3]; 16.6 µM (active) in [5]. The Potency in [7] was 7.43 µM (active).

In the case of `O=C(Nc1cccc(Nc2ncc(Br)c(NCCc3cnc[nH]3)n2)c1)N1CCCC1`, the Potency in [9] is 0.59 µM (active); in test [10], 0.372 µM (active); in [2], 2.64 µM (active); in [8], 0.662 µM (active); in test [3], 2.96 µM (active); in test [4], 3.32 µM (active). Moreover, in test [7], the Potency was 8.33 µM (active).

Take `CCCCOc1ccc(C(=O)Nc2ccc(F)cc2F)cc1`: the Potency result in test [9], in test [10], in test [3], in [4], in test [5] and in test [6] was “inactive” each time. The Potency entry in [7] was “inactive”. Further, the Potency in test [2] is 7.43 µM (active).

Regarding `CC1(C)[C@H](O[C@H]2O[C@H](C(=O)O)[C@@H](O)[C@H](O)[C@H]2O[C@@H]2O[C@H](C(=O)O)[C@@H](O)[C@H](O)[C@H]2O)CC[C@@]2(C)[C@H]1CC[C@]1(C)[C@H]2C(=O)C=C2[C@H]3C[C@@](C)(C(=O)O)CC[C@]3(C)CC[C@]21C`, the Potency entry in test [9], in [10], in test [2], in test [3] and in test [4] was “inactive” each time.

Take `COc1cc2c(cc1OC)[C@@H]1C(=O)c3ccc4c(c3O[C@@H]1CO2)C=CC(C)(C)O4`: the Potency in [9] was 0.105 µM (active); in test [10], 6.62 µM (active); in test [2] it was 0.0418 µM (active); in test [8], 0.418 µM (active); in test [3], 7.43 µM (active); in test [4], 7.43 µM (active). The Potency in test [7] is 0.0418 µM (active).
